Here are results for 7 compounds from PubChem BioAssay (NCI).

A short description of test [1]: NCI Yeast Anticancer Drug Screen. Data for the rad50 strain (AID 155).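 Also: 0% = growth of vehicle-only cultures of the same strain.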 To be noted: S. cerevisiae rad50 strain growth inhibition, stronger effect = higher value. An outline of the steps: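 Relative growth inhibition (compound vs vehicle) was measured in yeast with a defined repair-gene alteration.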
Test [2] is described as follows: NCI Yeast Anticancer Drug Screen. Data for the mec2-1 strain (AID 157). To be noted: S. cerevisiae mec2-1 strain, stronger effect = higher value. In short, it runs like this: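 Vehicle-treated cultures served as reference for growth inhibition of compound-exposed mec2-1 yeast.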
Test [3] can be described thus: NCI Yeast Anticancer Drug Screen. Data for the sgs1 mgt1 strain (AID 161).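 Also: 0% = growth of cultures given vehicle only.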 The conditions noted are these: S. cerevisiae sgs1 mgt1 strain, stronger effect = higher value. In short, it runs like this:
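Read-out: growth inhibition vs vehicle controls. Cells: mutant yeast strain deficient in DNA damage repair.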

The nature of test [4]: NCI Yeast Anticancer Drug Screen. Data for the cln2 rad14 strain (AID 165).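 Also: 0% = growth equal to vehicle treated cultures.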 The conditions noted are these: S. cerevisiae cln2 rad14 strain, stronger effect = higher value. An outline of the steps: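 Each compound was tested on cln2 rad14 yeast. Inhibition of growth was calculated against vehicle-exposed controls.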
A short description of test [5]: NCI Yeast Anticancer Drug Screen. Data for the bub3 strain (AID 167). To be noted: S. cerevisiae bub3 mutant strain, stronger effect = higher value. In short, it runs like this:
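Screening used yeast with an engineered genetic alteration affecting cell cycle control. Compound-exposed cultures were compared with vehicle cultures, and reduced growth was taken as inhibition.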

Test [6] in a line: NCI Yeast Anticancer Drug Screen. Data for the mlh1 rad18 strain (AID 175). The conditions noted are these: S. cerevisiae mlh1 rad18 strain growth inhibition, stronger effect = higher value. In short, it runs like this:
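Vehicle-treated cultures served as the reference for growth inhibition in a yeast strain carrying DNA damage repair alterations exposed to each compound.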

The mark [7] stands for this setting: at 5.0 µM (retest, dose inferred, filed as 0.5).
Where [8] appears, read: at 50.0 µM (retest, dose inferred, filed as 5.0).

Several values for one entry are separate records, joined by “and”; a condition that tells them apart may be missing. Identical values can stand only once. About 79,000 compounds went through this panel and 15% of them were active in at least one assay; those are over-represented in the sample as a whole. Some structures have more than one record in an assay (separate samples or runs), and their calls can disagree. Activity calls are given as the source filed them. Rule as the data show it: active = growth inhibition above about 70%; inactive = the rest. Where a SMILES comes first, the peptide text is derived from it. [ ]: non-standard residue; d: D form. ξ: configuration not given here. ξV = CC(C)C(N)C(=O)O

As for `O=c1[nH]c(=O)n(C2OC(CO)C(O)C2O)cc1F` (stereo unspecified), the growth inhibition is 21% (inactive) and 30% (inactive) in test [1] (setting [7]); 96% (active) and 95% (active) in test [1] (setting [8]); 96.2% (active) and 93% (active) in test [1] (at 50.0 µM); 42% (inactive) and 39% (inactive) in test [2] (setting [7]); 99% (active) in test [2] (setting [8]); 97.3% (active) and 97.8% (active) in test [2] (at 50.0 µM). The growth inhibition in test [3] (setting [7]) is 65% (inactive) and 80% (active); in test [3] (setting [8]), 98% (active); in test [3] (at 50.0 µM), 97.8% (active) and 96.1% (active); in test [4] (setting [7]) it was 15% (inactive) and 24% (inactive); in test [4] (setting [8]), 96% (active) and 98% (active); in test [4] (at 50.0 µM) it was 90.5% (active) and 92.2% (active). For the same compound, the growth inhibition in test [5] (setting [7]) is 5% (inactive) and -1% (inactive); in test [5] (setting [8]), 98% (active) and 97% (active); in test [5] (at 50.0 µM), 96.3% (active) and 90.2% (active); in test [6] (setting [7]) it was 24% (inactive) and 6% (inactive); in test [6] (setting [8]), 97% (active) and 96% (active); in test [6] (at 50.0 µM), 94.8% (active) and 92.2% (active).

With `O=C(O)c1ccc(Nc2cnc3ccc(C(F)(F)F)cc3n2)cc1`, the growth inhibition in test [1] (setting [7]) is 18% (inactive); in test [1] (setting [8]), 16% (inactive); in test [1] (at 50.0 µM), 60.9% (inactive); in test [2] (setting [7]), 4% (inactive); in test [2] (setting [8]), 12% (inactive); in test [2] (at 50.0 µM) it was 41.2% (inactive). The growth inhibition in test [3] (setting [7]) is 10% (inactive); in test [3] (setting [8]), 13% (inactive); in test [3] (at 50.0 µM), 18.2% (inactive); in test [4] (setting [7]) it was 5% (inactive); in test [4] (setting [8]), 12% (inactive); in test [4] (at 50.0 µM), -0.05% (inactive). For the same compound, the growth inhibition is 5% (inactive) in test [5] (setting [7]); 12% (inactive) in test [5] (setting [8]); 4.9% (inactive) in test [5] (at 50.0 µM); 16% (inactive) in test [6] (setting [7]); 16% (inactive) in test [6] (setting [8]); 6.7% (inactive) in test [6] (at 50.0 µM).

For the compound `CCCC1CCC(=C2C(=O)CCC2=O)O1` (stereo unspecified), the growth inhibition in test [1] (setting [7]) was 6% (inactive); in test [1] (setting [8]), 21% (inactive); in test [1] (at 50.0 µM), -4.75% (inactive) and 90.7% (active); in test [2] (setting [7]), 2% (inactive); in test [2] (setting [8]) it was 19% (inactive); in test [2] (at 50.0 µM), -8.75% (inactive) and 92.2% (active). Also, the growth inhibition in test [3] (setting [7]) was 9% (inactive); in test [3] (setting [8]), 26% (inactive); in test [3] (at 50.0 µM) it was -5.55% (inactive) and 92.7% (active); in test [4] (setting [7]), -2% (inactive); in test [4] (setting [8]) it was 8% (inactive); in test [4] (at 50.0 µM), 0.65% (inactive) and 91.2% (active). For the same compound, the growth inhibition in test [5] (setting [7]) is 8% (inactive); in test [5] (setting [8]), 9% (inactive); in test [5] (at 50.0 µM), 2.55% (inactive) and 91% (active); in test [6] (setting [7]), 15% (inactive); in test [6] (setting [8]), 35% (inactive); in test [6] (at 50.0 µM) it was -13.1% (inactive) and 90.8% (active).

Take `Oc1cc2c3c(c1)c1cc4c(cc1c[n+]3CC2)OCO4`: the growth inhibition was 42% (inactive) and 11% (inactive) in test [1] (setting [7]); 72% (active) and 56% (inactive) in test [1] (setting [8]); -22.4% (inactive) and 52% (inactive) in test [1] (at 50.0 µM); 36% (inactive) and 10% (inactive) in test [2] (setting [7]); 57% (inactive) and 41% (inactive) in test [2] (setting [8]); -44.9% (inactive) and 33.4% (inactive) in test [2] (at 50.0 µM). The growth inhibition in test [3] (setting [7]) is 64% (inactive) and 33% (inactive); in test [3] (setting [8]) it was 85% (active) and 63% (inactive); in test [3] (at 50.0 µM), -5.25% (inactive) and 50.9% (inactive); in test [4] (setting [7]) it was 59% (inactive) and 28% (inactive); in test [4] (setting [8]), 74% (active) and 39% (inactive); in test [4] (at 50.0 µM), 0.95% (inactive) and 43.3% (inactive). The growth inhibition in test [5] (setting [7]) is 63% (inactive) and 23% (inactive); in test [5] (setting [8]), 84% (active) and 60% (inactive); in test [5] (at 50.0 µM) it was -36.8% (inactive) and 31.2% (inactive); in test [6] (setting [7]) it was 30% (inactive) and 7% (inactive); in test [6] (setting [8]) it was 65% (inactive) and 57% (inactive); in test [6] (at 50.0 µM), -30.6% (inactive) and 53% (inactive).

Take `CC(C)C(NC(=O)CN)C(=O)O` (stereo unspecified) (H-Gly-[ξV]-OH): the growth inhibition in test [1] (setting [7]) is -165% (inactive); in test [1] (setting [8]), -152% (inactive); in test [1] (at 50.0 µM), -7.85% (inactive) and -10.2% (inactive) and -15.5% (inactive); in test [2] (setting [7]), -46% (inactive); in test [2] (setting [8]) it was -52% (inactive); in test [2] (at 50.0 µM), 3.95% (inactive) and -7.6% (inactive) and -21.6% (inactive). In addition, the growth inhibition was -62% (inactive) in test [3] (setting [7]); -64% (inactive) in test [3] (setting [8]); -0.15% (inactive) and -21.6% (inactive) and -5.05% (inactive) in test [3] (at 50.0 µM); -59% (inactive) in test [4] (setting [7]); -60% (inactive) in test [4] (setting [8]); 35.5% (inactive) and 5.7% (inactive) and -2.4% (inactive) in test [4] (at 50.0 µM). The growth inhibition was -75% (inactive) in test [5] (setting [7]); -79% (inactive) in test [5] (setting [8]); -31.8% (inactive) and -8.25% (inactive) and -5.15% (inactive) in test [5] (at 50.0 µM); -146% (inactive) in test [6] (setting [7]); -116% (inactive) in test [6] (setting [8]); 16.8% (inactive) and -21.9% (inactive) and -0.65% (inactive) in test [6] (at 50.0 µM).

Consider `Nc1ncnc2c1ncn2C1SC(CO)C(O)C1O` (stereo unspecified), for which the growth inhibition in test [1] (setting [7]) was 0% (inactive); in test [1] (setting [8]), 8% (inactive); in test [1] (at 50.0 µM), 4.35% (inactive) and 13.3% (inactive) and 42.6% (inactive); in test [2] (setting [7]), -6% (inactive); in test [2] (setting [8]) it was 5% (inactive); in test [2] (at 50.0 µM), 32.3% (inactive) and 4.55% (inactive) and -7.25% (inactive). The growth inhibition in test [3] (setting [7]) was 0% (inactive); in test [3] (setting [8]) it was 7% (inactive); in test [3] (at 50.0 µM), 3.2% (inactive) and 3.55% (inactive) and 36.1% (inactive); in test [4] (setting [7]) it was -4% (inactive); in test [4] (setting [8]) it was -4% (inactive); in test [4] (at 50.0 µM), 11.2% (inactive) and 44.8% (inactive) and 2.35% (inactive). Moreover, the growth inhibition in test [5] (setting [7]) is -3% (inactive); in test [5] (setting [8]) it was -7% (inactive); in test [5] (at 50.0 µM) it was -21.4% (inactive) and -3.85% (inactive) and -4.3% (inactive); in test [6] (setting [7]), 13% (inactive); in test [6] (setting [8]) it was 25% (inactive); in test [6] (at 50.0 µM), 14.7% (inactive) and 4.75% (inactive) and -3.25% (inactive).

For the compound `O=C(O)CCN1c2ccccc2Sc2ccccc21`, the growth inhibition is 1% (inactive) and -19% (inactive) in test [1] (setting [7]); 31% (inactive) and 27% (inactive) in test [1] (setting [8]); 35% (inactive) and 69.4% (inactive) in test [1] (at 50.0 µM); -22% (inactive) and -12% (inactive) in test [2] (setting [7]); 40% (inactive) and 48% (inactive) in test [2] (setting [8]); 13.3% (inactive) and 52% (inactive) in test [2] (at 50.0 µM). In addition, the growth inhibition in test [3] (setting [7]) is -5% (inactive) and -16% (inactive); in test [3] (setting [8]), 46% (inactive) and 41% (inactive); in test [3] (at 50.0 µM), 27.9% (inactive) and 69.6% (inactive); in test [4] (setting [7]), -8% (inactive) and 13% (inactive); in test [4] (setting [8]), 58% (inactive) and 52% (inactive); in test [4] (at 50.0 µM) it was 84.3% (active) and 54.4% (inactive). Besides, the growth inhibition in test [5] (setting [7]) was -15% (inactive) and -16% (inactive); in test [5] (setting [8]), 51% (inactive) and 48% (inactive); in test [5] (at 50.0 µM) it was 64.9% (inactive) and 39.2% (inactive); in test [6] (setting [7]), -7% (inactive) and -39% (inactive); in test [6] (setting [8]), 56% (inactive) and 35% (inactive); in test [6] (at 50.0 µM), 42.5% (inactive) and 54.9% (inactive).
